What was measured:
Test in all cases: thermal shift delta Tm vs DMSO control; higher = stronger stabilization (binding)
Conditions in all cases: 12.5 µM; protein concentration 2 µM
LOC_OS02G45750-cb003 = system: LOC_OS02G45750-cb003
In short: (§1)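 The melting temperature shift given here is a triplicate mean, measured against protein that received only DMSO. Melting temperatures came from Boltzmann fits of differential scanning fluorimetry data on E. coli-expressed, purified rice kinase domain constructs. Each 19.5 μl well contained 2 μM kinase, 100 mM potassium phosphate pH 7.5, 150 mM NaCl, 10% glycerol, 5 × SYPRO Orange and compound in DMSO. Plates were scanned from 25°C to 95°C at 0.05°C/s.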

LOC_OS02G54510-cb004 = system: LOC_OS02G54510-cb004
In short: as §1

LOC_OS03G04050-cb001 = system: LOC_OS03G04050-cb001
In short: as §1

LOC_OS03G12390-cb001 = system: LOC_OS03G12390-cb001
In short: as §1

LOC_OS03G27990-cb004 = system: LOC_OS03G27990-cb004
In short: as §1

LOC_OS03G50450-cb001 = system: LOC_OS03G50450-cb001
In short: as §1

LOC_OS03G50810-cb003 = system: LOC_OS03G50810-cb003
In short: as §1

LOC_OS04G35114-cb001 = system: LOC_OS04G35114-cb001
In short: as §1

LOC_OS04G38480-cb003 = system: T1, LOC_OS04G38480-cb003
T1 sequence (whole entry): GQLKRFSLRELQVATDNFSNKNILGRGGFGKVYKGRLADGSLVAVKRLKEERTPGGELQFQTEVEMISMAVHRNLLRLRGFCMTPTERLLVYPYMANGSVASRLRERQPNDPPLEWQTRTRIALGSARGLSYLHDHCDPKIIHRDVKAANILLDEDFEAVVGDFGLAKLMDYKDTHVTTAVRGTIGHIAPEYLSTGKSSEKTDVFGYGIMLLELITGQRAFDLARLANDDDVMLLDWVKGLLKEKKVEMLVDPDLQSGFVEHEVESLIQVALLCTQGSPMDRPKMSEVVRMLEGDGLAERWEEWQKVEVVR
In short: as §1

LOC_OS04G41100-cb001 = system: T2, LOC_OS04G41100-cb001
T2 sequence (whole entry): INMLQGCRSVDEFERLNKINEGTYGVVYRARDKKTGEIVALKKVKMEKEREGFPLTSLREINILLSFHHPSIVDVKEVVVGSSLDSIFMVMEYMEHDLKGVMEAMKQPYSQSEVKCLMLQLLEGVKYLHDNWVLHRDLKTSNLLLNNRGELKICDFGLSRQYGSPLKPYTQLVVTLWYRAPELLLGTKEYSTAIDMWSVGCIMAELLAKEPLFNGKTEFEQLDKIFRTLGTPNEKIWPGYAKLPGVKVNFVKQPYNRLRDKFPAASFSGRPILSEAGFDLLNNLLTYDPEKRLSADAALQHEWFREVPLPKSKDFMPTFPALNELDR
In short: as §1

Row | Structure (SMILES) | thermal shift delta Tm (LOC_OS02G45750-cb003) | thermal shift delta Tm (LOC_OS02G54510-cb004) | thermal shift delta Tm (LOC_OS03G04050-cb001) | thermal shift delta Tm (LOC_OS03G12390-cb001) | thermal shift delta Tm (LOC_OS03G27990-cb004) | thermal shift delta Tm (LOC_OS03G50450-cb001) | thermal shift delta Tm (LOC_OS03G50810-cb003) | thermal shift delta Tm (LOC_OS04G35114-cb001) | thermal shift delta Tm (LOC_OS04G38480-cb003) | thermal shift delta Tm (LOC_OS04G41100-cb001)
1 | O=C(Nc1ccc(OC(F)(F)F)cc1)c1sccc1NCc1ccnc2ccccc12 | 0.52 °C | 4.36 °C | 0.44 °C | 0.88 °C | 0.45 °C | 0.51 °C | 0.48 °C | 0.29 °C | 0.95 °C | 0.59 °C
2 | Oc1cccc(-c2nc(N3CCOCC3)c3oc4ncccc4c3n2)c1 | -0.07 °C | -0.06 °C | 0.32 °C | 0.43 °C | 0.03 °C | 0.47 °C | 0.16 °C | 0.22 °C | 1.17 °C | 0.89 °C
3 | C[C@H](NC(=O)c1c(N)nn2cccnc12)c1cc2cccc(C#Cc3cnn(C)c3)c2c(=O)n1-c1ccccc1 | 1.18 °C | 0.33 °C | 0.47 °C | -0.11 °C | 0.46 °C | 0.63 °C | 0.32 °C | 0.21 °C | 1.13 °C | 0.04 °C
4 | C=CC(=O)Nc1ccc2ncnc(Nc3cccc(Br)c3)c2c1 | 0.51 °C | 0.24 °C | 0.68 °C | -0.11 °C | 0.2 °C | 0.37 °C | 0.27 °C | 0.79 °C | 0.18 °C | 0.35 °C
5 | COc1c(C)c(C(=O)c2ccc(N)c(C(=O)O)c2)n2ccccc12 | 0.38 °C | 0.3 °C | 0.46 °C | -0.07 °C | 0.21 °C | 0.58 °C | 0.22 °C | 0.79 °C | 0.31 °C | 0.29 °C
6 | CC(=O)c1c(C)c2cnc(Nc3ccc(N4CCNCC4)cn3)nc2n(C2CCCC2)c1=O | 6.05 °C | 0.3 °C | 0.22 °C | 5.44 °C | 2.08 °C | 0.53 °C | 2.97 °C | 3.19 °C | 1.9 °C | 1.04 °C
7 | Cn1c(=O)c(Oc2ccc(F)cc2F)cc2cnc(NC(CCO)CCO)nc21 | 0.76 °C | 0.53 °C | 0.43 °C | -0.19 °C | 0.49 °C | 0.26 °C | 0.46 °C | 0.71 °C | 0.93 °C | 0.09 °C
8 | Cc1cn(-c2cc(NC(=O)c3ccc(C)c(Nc4nccc(-c5cnccn5)n4)c3)cc(C(F)(F)F)c2)cn1 [Radotinib] | 0.73 °C | 1.99 °C | 0.36 °C | 0.26 °C | 0.23 °C | -0.11 °C | 0.14 °C | 0.13 °C | 1.4 °C | 0.41 °C
9 | Cc1c(NC(=O)OC[C@@H]2COCCN2)cn2ncnc(Nc3ccc4c(cnn4Cc4cccc(F)c4)c3)c12 | 0.67 °C | 0.27 °C | 0.42 °C | 0.69 °C | 0.14 °C | 0.45 °C | 0.15 °C | 1.04 °C | 1.85 °C | 0.82 °C
